Drawing on the supplement of paper PMC6555819, this text covers PBM binding z-score for 40 sequences.

The assay relates to VDR:RXRa (NR concentration 270 nM, RXRa partner concentration 90 nM). Briefly: PBM binding z-score (relative to random genomic background probes); higher = stronger binding; sequences stand for … in GC…GCGATTGACAGCGTAGAATGAAGG
As to the method:
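Protein-binding microarray (Agilent 4x180K custom design, double-stranded 60-nt probes: 5' GC cap, 34-nt variable region, 24-nt constant primer region; full probe sequence given). Purified or IVT nuclear receptor:RXRα heterodimers (3:1 NR:RXRα, mostly 270:90 nM) or homodimers were incubated for 1 h in PBS with 2% milk and no ligand, then detected with Alexa488 antibodies. Fluorescence from o1-orientation probes (~5 replicates averaged) was converted to z-scores against 500 random hg19 background probes. Variable regions are seed direct-repeat (DR0–DR5) sites, all their single-nucleotide variants and half-site ablations.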
Sequence AGAATGAGGTTAGACGTAGATCAGGGAAGAAAGT came in with a PBM binding z-score of 0.639.

In turn, TCTTGTAGATAAAAGGTTAAGAAAGCCGAAGCCT came in with a PBM binding z-score of 1.2.

Sequence CTCGAAAGGTCGGTTGAGCTGAGTATACGGATAA displayed a PBM binding z-score of 0.528.

ACTATTAGTTGCGACGAGGGCAACCGATAGGTTG showed a PBM binding z-score of 0.0281.

With ATCGAAAGATCGAAGGTGAGTATACCCACCCGAA, the PBM binding z-score was found to be 0.0219.

Turning to CCCGACAGGTGAGAAGGTAACTCAGCCTCGATTA, the PBM binding z-score is -0.17.

AGTCAAAGTTCACTAGGTAAAGTAAGATTCAGCT came in with a PBM binding z-score of 3.34.

In turn, CTCGAAAGGTCGGTTGTGGTGAGTATACGGATAA yielded a PBM binding z-score of 1.05.

CCTTACGGGTCACGAGCTTATAGCACGACGAGCG: the PBM binding z-score turned out to be 3.95.

Take TCTTGTAGATCAATTGAGGTTAAGAAAGTGCGCT: the PBM binding z-score was determined as 1.86.

Sequence CAAACTTGGTCAAAGGTCAAAGTCGAGCCAACCA had a PBM binding z-score of 5.59.

Take CAAACTAGGTCACCGGCAGGTCAAAGTCCGCATG: the PBM binding z-score was 5.36.

As for TCATATAGCTAAAAGGTGAAAGTCGGTGTGGTAA, the PBM binding z-score is 0.864.

CCGACTGGGGCAAAAGGTTACCATAAGCCAGCCC returned a PBM binding z-score of 1.08.

As to CGTCCAAGGTAAAAGGTCAGTGAAGAGATGACGG, the PBM binding z-score worked out at 2.93.

For CCTACAGGGCCATTCAGAGGTCATTGATCATATG, the PBM binding z-score amounted to 4.57.

AGAACGAGGGCAATGGGTTGATAGCACGGGTGGC yielded a PBM binding z-score of 5.47.

Sequence AGAATGAGGTTACCAAAGATCAGGTAAACGCTTG gave a PBM binding z-score of 1.44.

As to CCTACTGGGCCTAGGTCATTGATCAGTCAAAGCA, the PBM binding z-score was found to be 0.813.

The sequence CCTACCGGGCCAAAAAGGTCATTGATGCCGATAA displayed a PBM binding z-score of 5.13.

As for GCATATAGGTAATACAAGGTGAAAGCCCGATTGT, the PBM binding z-score worked out at 0.178.

Sequence CGTCTAAGTTCAACTAAGGTAACGTAAAGCACGC yielded a PBM binding z-score of 4.12.

As to CGAACTAGGTCAGAACAGGCCAGTGAAGGATGAT, the PBM binding z-score was 0.281.

In turn, CCGACTGGGGCAAGGTTTCCATAACGCACAGCCA returned a PBM binding z-score of -0.502.

In turn, ACTTACGGGTCGACGAGGTTATAGCACGCGTATA gave a PBM binding z-score of 6.05.

As to TCTGCTAGGTCAACGATGGTCACCTAATCTGCTA, the PBM binding z-score is 2.19.

Regarding CGTAAAAGTTCAAGGTAACGTAACAGAAAGCAGC, the PBM binding z-score came to 3.38.

Regarding AGAACGAGGGCAATGAGTTGATAGCACGGGTGGC, the PBM binding z-score is 4.96.

With ACCTCTAGGTAAAAGTTCAGTGAATCCCGAGGAT, the PBM binding z-score came to 0.859.

In turn, CGAACTAGGTCATTGACAGGACAGTGATTAGTAA displayed a PBM binding z-score of 2.47.

As for ACAGAAAGGTGATGAAGGTAACTCAGGCTATCAT, the PBM binding z-score came out at 1.2.

For TCTCGGAAGACACGAAGGTCAGAGCTTTCCAGAG, the PBM binding z-score worked out at 1.08.

Turning to CAAACTAGGTTAAGAGGTCAAAGTCCGCTTCCCG, the PBM binding z-score stood at 5.21.

With ATCTCTGGGTAAAAGTTCAGTGAATCCCGAGGAT, the PBM binding z-score was determined as 1.25.

Consider ATCGAAAGGCCGAAGGTGAGTATACCCACCCGAA, for which the PBM binding z-score is -0.338.

Sequence GCTCGGAGGACAAGGTCAGTGCTTTGTCCGTAGA gave a PBM binding z-score of 1.19.

Consider AGTCAAAGTTCACTAGGTATCGTAAGATTCAGCT, for which the PBM binding z-score is 3.89.

CCGACTGGGGCAAGCTTACCATAACGCACAGCCA registered a PBM binding z-score of -0.753.

As for TCTATTAGTTGAATAGGGCAACCGAAACAGCGGA, the PBM binding z-score came to 0.6.

Sequence CCTATTAGTTGACCAAAAGGGCAACCGAAGCTCG gave a PBM binding z-score of 0.901.
